The source of these data is ChEMBL document CHEMBL1961873, “Compounds: GSK PKIS; Assays: Nanosyn kinase panel” (2012).

Test [1] has as its target T1, Tyrosine-protein kinase ITK/TSK (Homo sapiens) (UniProt Q08881).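 Note: values are mean percent inhibition of ITK from the GSK PKIS screen.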
T1 sequence (whole entry): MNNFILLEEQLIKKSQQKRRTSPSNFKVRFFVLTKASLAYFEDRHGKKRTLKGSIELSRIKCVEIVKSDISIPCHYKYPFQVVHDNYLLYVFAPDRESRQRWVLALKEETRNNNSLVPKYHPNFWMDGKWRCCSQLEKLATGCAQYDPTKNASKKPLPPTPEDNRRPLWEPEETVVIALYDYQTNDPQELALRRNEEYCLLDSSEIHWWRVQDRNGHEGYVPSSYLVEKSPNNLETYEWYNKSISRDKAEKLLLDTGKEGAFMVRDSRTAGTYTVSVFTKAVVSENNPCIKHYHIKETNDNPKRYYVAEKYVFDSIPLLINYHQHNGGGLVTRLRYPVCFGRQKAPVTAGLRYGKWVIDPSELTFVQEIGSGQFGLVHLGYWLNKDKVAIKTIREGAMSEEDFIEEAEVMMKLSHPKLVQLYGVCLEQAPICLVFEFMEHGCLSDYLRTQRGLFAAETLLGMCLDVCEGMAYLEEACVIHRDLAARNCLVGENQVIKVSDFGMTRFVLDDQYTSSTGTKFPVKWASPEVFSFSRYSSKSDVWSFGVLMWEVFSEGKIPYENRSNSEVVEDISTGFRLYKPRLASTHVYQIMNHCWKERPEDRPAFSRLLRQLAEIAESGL
As to conditions: at 1 µM.

Test [2] addresses Tyrosine-protein kinase JAK1 (Homo sapiens) (UniProt P23458). To be noted: at 0.1 µM.
Test [3] shares this target. To be noted: at 1 µM.
Test [4] addresses Tyrosine-protein kinase JAK2 (Homo sapiens) (UniProt O60674). As to conditions: at 0.1 µM.
Test [5] has the same target. As to conditions: at 1 µM.
Test [6] concerns the target T2, Tyrosine-protein kinase JAK3 (Homo sapiens) (UniProt P52333).
T2 sequence (whole entry): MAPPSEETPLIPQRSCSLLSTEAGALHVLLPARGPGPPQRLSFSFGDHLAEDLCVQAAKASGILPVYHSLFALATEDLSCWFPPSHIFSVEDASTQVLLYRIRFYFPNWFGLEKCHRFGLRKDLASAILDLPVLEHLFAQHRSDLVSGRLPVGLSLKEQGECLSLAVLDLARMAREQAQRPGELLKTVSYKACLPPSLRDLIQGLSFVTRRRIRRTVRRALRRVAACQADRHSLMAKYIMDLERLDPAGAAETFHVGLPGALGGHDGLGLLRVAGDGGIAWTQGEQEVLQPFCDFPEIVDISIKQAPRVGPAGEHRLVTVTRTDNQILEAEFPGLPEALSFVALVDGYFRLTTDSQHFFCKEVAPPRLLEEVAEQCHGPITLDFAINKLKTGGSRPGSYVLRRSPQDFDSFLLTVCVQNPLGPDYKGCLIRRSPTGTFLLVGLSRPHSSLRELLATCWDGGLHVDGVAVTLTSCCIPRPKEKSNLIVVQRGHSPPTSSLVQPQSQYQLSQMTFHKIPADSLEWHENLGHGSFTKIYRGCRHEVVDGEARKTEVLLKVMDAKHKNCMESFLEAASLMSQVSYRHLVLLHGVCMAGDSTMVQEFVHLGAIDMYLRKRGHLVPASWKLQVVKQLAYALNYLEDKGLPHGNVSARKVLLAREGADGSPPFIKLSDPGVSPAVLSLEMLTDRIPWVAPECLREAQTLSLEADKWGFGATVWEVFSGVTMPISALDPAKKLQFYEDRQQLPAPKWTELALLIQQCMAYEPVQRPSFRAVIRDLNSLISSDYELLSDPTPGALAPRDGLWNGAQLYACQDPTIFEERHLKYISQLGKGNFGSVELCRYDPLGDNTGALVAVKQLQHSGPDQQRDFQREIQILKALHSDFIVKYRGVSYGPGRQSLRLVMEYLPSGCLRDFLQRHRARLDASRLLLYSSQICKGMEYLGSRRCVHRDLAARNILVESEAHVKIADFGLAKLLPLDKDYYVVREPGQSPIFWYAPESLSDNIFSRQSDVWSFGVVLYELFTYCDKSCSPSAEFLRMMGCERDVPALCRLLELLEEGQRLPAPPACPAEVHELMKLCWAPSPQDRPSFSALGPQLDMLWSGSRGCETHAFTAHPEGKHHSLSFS
To be noted: at 0.1 µM.

Test [7] deals with T2, Tyrosine-protein kinase JAK3 (Homo sapiens). To be noted: at 1 µM.
The target of test [8] is Vascular endothelial growth factor receptor 2 (Homo sapiens) (UniProt P35968). As to conditions: at 0.1 µM.
The target is the same in test [9]. As to conditions: at 1 µM.
Test [10] addresses Mast/stem cell growth factor receptor Kit (Homo sapiens) (UniProt P10721). As to conditions: at 0.1 µM.

Chain of Tyrosine-protein kinase JAK2 (Homo sapiens) (O60674 whole entry): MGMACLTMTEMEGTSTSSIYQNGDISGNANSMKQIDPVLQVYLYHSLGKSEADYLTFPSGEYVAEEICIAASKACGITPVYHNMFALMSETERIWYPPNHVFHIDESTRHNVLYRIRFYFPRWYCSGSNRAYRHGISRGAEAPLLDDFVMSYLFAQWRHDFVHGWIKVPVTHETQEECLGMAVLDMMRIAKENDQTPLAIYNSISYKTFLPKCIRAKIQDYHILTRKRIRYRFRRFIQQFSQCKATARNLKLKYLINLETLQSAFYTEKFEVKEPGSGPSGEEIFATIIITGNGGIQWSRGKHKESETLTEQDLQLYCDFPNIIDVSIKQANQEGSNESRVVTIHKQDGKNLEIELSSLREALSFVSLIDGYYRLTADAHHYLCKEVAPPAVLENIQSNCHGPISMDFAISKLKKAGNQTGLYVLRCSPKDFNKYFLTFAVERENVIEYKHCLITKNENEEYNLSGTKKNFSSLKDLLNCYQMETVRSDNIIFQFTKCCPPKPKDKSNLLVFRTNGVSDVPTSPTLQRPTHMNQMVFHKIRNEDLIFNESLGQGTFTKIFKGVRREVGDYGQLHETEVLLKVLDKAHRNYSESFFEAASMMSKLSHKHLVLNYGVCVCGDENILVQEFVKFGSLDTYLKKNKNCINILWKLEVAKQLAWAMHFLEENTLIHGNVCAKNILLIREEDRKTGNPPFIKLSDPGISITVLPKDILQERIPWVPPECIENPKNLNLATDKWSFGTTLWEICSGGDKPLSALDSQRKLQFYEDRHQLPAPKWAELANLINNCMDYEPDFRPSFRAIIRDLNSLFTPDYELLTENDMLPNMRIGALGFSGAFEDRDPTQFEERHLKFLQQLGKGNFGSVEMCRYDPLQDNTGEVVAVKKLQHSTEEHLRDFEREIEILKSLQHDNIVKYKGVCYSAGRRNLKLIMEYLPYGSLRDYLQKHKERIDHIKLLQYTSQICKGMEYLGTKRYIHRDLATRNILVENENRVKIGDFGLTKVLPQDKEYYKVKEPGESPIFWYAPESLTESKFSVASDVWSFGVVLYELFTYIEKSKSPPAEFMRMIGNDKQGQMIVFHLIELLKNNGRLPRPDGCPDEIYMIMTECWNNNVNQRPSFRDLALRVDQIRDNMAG
Chain of Tyrosine-protein kinase JAK1 (Homo sapiens) (P23458 whole entry): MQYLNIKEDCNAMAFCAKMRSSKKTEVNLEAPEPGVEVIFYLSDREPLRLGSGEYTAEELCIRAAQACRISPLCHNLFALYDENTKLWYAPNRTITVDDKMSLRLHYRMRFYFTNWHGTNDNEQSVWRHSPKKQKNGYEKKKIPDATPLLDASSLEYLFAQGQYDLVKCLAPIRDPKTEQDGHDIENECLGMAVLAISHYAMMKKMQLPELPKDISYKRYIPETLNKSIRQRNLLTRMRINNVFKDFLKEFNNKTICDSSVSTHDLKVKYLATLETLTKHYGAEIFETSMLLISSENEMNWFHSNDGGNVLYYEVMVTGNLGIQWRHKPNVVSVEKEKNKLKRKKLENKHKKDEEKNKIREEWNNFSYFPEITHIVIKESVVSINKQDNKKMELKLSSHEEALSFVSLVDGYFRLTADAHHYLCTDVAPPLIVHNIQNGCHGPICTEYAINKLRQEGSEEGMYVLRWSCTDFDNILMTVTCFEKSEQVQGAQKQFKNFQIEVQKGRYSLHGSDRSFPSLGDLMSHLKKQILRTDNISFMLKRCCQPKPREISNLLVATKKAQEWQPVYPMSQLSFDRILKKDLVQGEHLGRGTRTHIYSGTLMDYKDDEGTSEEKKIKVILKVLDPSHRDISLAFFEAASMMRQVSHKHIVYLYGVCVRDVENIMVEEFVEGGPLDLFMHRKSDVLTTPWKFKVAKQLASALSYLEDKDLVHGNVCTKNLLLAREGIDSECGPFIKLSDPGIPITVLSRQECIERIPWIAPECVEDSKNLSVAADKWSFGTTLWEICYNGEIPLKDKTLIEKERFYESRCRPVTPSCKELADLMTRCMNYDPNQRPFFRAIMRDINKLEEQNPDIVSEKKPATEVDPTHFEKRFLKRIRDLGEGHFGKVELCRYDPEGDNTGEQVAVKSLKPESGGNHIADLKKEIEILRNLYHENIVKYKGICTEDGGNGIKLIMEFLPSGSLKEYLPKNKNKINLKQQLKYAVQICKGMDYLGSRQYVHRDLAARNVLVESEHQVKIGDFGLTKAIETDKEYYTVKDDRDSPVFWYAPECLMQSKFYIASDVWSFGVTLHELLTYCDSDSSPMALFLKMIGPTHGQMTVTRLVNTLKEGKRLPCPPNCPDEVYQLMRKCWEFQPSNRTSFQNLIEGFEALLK
Chain of Mast/stem cell growth factor receptor Kit (Homo sapiens) (P10721 whole entry): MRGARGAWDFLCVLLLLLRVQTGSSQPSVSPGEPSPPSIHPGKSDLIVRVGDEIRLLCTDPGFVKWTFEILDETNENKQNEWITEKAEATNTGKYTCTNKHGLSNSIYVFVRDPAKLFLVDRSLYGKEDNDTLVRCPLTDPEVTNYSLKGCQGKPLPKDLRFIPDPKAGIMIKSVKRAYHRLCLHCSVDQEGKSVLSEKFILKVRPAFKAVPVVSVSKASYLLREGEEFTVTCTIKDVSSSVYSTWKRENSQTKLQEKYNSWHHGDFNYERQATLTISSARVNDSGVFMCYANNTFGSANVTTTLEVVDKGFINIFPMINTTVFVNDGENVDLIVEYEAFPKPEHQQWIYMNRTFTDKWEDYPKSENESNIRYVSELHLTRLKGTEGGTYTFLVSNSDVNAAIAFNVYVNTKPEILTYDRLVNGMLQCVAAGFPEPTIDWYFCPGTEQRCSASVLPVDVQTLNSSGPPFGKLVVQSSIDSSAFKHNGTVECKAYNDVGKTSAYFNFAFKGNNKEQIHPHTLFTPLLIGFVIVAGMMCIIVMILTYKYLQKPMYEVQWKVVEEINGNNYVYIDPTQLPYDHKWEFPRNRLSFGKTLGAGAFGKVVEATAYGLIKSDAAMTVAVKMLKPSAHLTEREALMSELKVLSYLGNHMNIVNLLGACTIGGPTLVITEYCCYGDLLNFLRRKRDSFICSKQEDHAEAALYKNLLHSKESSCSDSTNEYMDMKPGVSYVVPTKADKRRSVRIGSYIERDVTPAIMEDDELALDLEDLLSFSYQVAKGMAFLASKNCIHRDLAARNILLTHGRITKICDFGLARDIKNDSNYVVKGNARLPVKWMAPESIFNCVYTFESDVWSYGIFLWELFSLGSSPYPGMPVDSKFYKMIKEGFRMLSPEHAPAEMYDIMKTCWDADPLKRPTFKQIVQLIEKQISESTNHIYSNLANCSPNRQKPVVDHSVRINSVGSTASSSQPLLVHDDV
Chain of Vascular endothelial growth factor receptor 2 (Homo sapiens) (P35968 whole entry): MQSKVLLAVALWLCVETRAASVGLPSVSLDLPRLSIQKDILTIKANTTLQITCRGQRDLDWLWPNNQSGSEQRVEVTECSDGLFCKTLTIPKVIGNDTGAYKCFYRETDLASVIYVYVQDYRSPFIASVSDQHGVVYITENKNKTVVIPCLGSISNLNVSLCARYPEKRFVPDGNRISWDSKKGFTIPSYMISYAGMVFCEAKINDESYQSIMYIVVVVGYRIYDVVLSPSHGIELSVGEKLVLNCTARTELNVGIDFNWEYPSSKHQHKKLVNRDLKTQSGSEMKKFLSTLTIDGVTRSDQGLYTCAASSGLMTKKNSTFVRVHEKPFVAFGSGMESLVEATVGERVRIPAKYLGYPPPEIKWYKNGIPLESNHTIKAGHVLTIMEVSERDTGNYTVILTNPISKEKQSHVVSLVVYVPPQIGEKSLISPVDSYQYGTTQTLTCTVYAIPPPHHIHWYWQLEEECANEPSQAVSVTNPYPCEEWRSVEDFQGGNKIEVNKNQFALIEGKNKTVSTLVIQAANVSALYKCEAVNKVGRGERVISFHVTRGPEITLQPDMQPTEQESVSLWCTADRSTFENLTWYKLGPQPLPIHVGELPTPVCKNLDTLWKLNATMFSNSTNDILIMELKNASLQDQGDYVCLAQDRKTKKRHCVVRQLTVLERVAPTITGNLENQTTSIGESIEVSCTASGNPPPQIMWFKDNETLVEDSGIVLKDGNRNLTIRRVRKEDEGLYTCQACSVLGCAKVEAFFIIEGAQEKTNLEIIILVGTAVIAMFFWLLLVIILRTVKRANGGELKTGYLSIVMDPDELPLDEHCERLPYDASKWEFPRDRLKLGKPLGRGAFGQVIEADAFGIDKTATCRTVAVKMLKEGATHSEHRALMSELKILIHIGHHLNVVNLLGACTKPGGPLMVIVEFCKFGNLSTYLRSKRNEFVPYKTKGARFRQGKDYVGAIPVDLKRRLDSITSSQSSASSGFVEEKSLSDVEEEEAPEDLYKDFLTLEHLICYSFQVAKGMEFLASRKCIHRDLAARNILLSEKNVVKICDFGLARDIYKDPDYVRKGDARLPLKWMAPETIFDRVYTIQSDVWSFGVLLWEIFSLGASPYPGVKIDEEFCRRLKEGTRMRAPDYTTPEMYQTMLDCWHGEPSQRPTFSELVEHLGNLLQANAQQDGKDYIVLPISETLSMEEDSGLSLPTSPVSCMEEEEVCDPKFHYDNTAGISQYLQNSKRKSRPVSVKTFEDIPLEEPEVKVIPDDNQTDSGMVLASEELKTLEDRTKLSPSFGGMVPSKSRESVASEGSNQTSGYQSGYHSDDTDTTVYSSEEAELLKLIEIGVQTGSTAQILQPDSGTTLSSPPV

The term inhibition denotes the relative decrease from the control value, in per cent. Turning to `CCn1c(-c2nonc2N)nc2c(C#CC(C)(C)O)ncc(OCC3CCNCC3)c21`, the inhibition was -1.96% in [1]; 4.7% in [2]; 12.5% in [3]; 0.61% in [4]; 1.31% in [5]; -4.99% in [6]. For the same compound, the inhibition in test [7] is -3.39%; in test [8], 34.8%; in test [9], 71.2%; in test [10] it was 4.46%.

Take `Fc1ccc(-c2ncn(C3CCNCC3)c2-c2ccnc(Oc3ccccc3)n2)cc1`: the inhibition in test [1] was -3.42%; in test [2], 1.24%; in test [3], -0.07%; in [4] it was -0.28%; in test [5] it was -0.02%; in test [6] it was -6.39%. The inhibition in test [7] was -5.72%; in [8], 4.3%; in [9] it was 6.72%; in test [10], 0.89%.

For `COc1cc(C=NNc2ncnc3c2cnn3Cc2ccccc2)ccc1O`, the inhibition in test [1] is 0.65%; in test [2] it was -5.07%; in [3], 3.34%; in test [4] it was -1.56%; in [5], -0.04%; in test [6] it was 0.38%. In addition, the inhibition in test [7] was 3.71%; in [8], -1.08%; in test [9], 12.2%; in test [10] it was -5.78%.

For `NS(=O)(=O)c1ccc(-c2ccc3c(NC(=O)C4CC4)n[nH]c3c2)cc1`, the inhibition was 6.67% in test [1]; 1.47% in [2]; -1.13% in [3]; 1.06% in test [4]; 2.65% in test [5]; -0.06% in [6]. Moreover, the inhibition amounted to 2.45% in test [7], 3.61% in [8], 8.35% in [9] and 3.61% in test [10].

On to `CCn1c(-c2nonc2N)nc2c(C#CC(C)(C)O)ncc(OC[C@@H]3CCCN3)c21`, for which the inhibition in [1] was 0.41%; in [2], 0.75%; in [3] it was 2.18%; in test [4], -1.4%; in test [5], -2.12%; in test [6], -2.14%. Moreover, the inhibition was 0.33% in [7], 31.2% in test [8], 81.3% in test [9] and -1.26% in test [10].

`COc1cccc(-n2ncc3c(N/N=C/c4ccncc4)ncnc32)c1`: the inhibition in test [1] was 5.47%; in [2] it was 5.43%; in [3], 15.3%; in test [4] it was 2.01%; in test [5], 13.5%; in [6] it was -0.96%. Also, the inhibition in [7] is 10.6%; in test [8] it was 28.8%; in test [9], 69.2%; in test [10], 13.5%.

Take `NS(=O)(=O)c1ccc(N/C=C2\C(=O)Nc3ccc4ncsc4c32)cc1`: the inhibition in test [1] came out at 8.24%; in test [2], 5.09%; in test [3], 26.8%; in [4], 1.74%; in test [5] it was 11.1%; in test [6] it was 6.45%. In addition, the inhibition came to 54.4% in test [7], 43.8% in test [8], 75.3% in [9] and 50% in test [10].

On to `CCn1c(-c2nonc2N)nc2c(C#CC(C)(C)O)nc(O[C@@H](CN)c3ccccc3)cc21`, for which the inhibition in test [1] is 0.91%; in test [2], -1.37%; in test [3] it was 4.4%; in [4], -0.3%; in [5] it was 0.78%; in test [6], 0.59%. The inhibition was 3.54% in test [7], 86.8% in test [8], 75.4% in test [9] and -1.5% in [10].

Regarding `COc1cccc(COc2cc(-n3cnc4ccccc43)sc2C(N)=O)c1`, the inhibition in test [1] is 0.54%; in [2], -1.14%; in test [3], 0.01%; in [4] it was -1.09%; in [5], -2.1%; in test [6], -1.45%. For the same compound, the inhibition in test [7] is -1.13%; in [8] it was -3.84%; in [9], 3.07%; in [10], 0.16%.

As for `Nc1nonc1-c1nc2cnccc2n1C1CCCCC1`, the inhibition in test [1] was 0.48%; in test [2] it was -2.62%; in test [3], 2.81%; in test [4], -0.95%; in test [5], -0.41%; in test [6] it was -0.04%. Moreover, the inhibition was 3.98% in test [7], 6.99% in test [8], 46.3% in test [9] and -1.47% in [10].

For the compound `COc1cc2c(cc1Nc1nc(Nc3ccsc3C(N)=O)c3cc[nH]c3n1)N(C(=O)CN(C)C)CCC2`, the inhibition in [1] was 0.88%; in [2] it was 3.36%; in test [3], 1.85%; in test [4] it was 3.45%; in test [5], -0.28%; in test [6] it was -2.19%. For the same compound, the inhibition in test [7] is -1.7%; in test [8], 1.27%; in [9], 5.32%.

For the compound `NC(=O)c1sc(-n2cnc3cc(C(F)(F)F)ccc32)cc1OCc1ccccc1Br`, the inhibition was 1.42% in [1]; 5.27% in test [2]; 5.31% in test [3]; 0.93% in [4]; -0.32% in [5]; -1.17% in [6]. Also, the inhibition in [7] was 0.71%; in [8], 1.59%; in test [9], 4.43%; in test [10] it was -1.21%.

For `Cc1cc(-c2ccco2)cc(C)c1/C=C/c1cncc(-c2nn[nH]n2)c1`, the inhibition is 0.9% in test [1]; -0.35% in test [2]; 3.09% in test [3]; 0% in [4]; -0.44% in [5]; -1.94% in test [6]. Also, the inhibition in test [7] is 0.31%; in [8] it was -2.08%; in test [9], -0.14%; in [10], -0.86%.

As to `CCn1c(-c2nonc2N)nc2c(C#CCN)ncc(OCCCN)c21`, the inhibition is -1.36% in test [1]; 4.06% in test [2]; 13.7% in test [3]; -1.01% in test [4]; -1.7% in test [5]; 5.62% in [6]. Moreover, the inhibition in [7] is 4.64%; in test [8] it was -3.31%; in test [9] it was 5.24%; in test [10] it was -1.96%.
